# Source: PubChem BioAssay AID2417 (National Center for Advancing Translational Sciences (NCATS), 2010)
# Hit rate of the full screen: of about 140,000 compounds, about 4,300 (3.1%) were called active. Not shown: some 21% with an inconclusive outcome.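 The calls were made as follows: active = readout at or below -70, meaning at least 70% loss of cells showing the perinucleolar compartment, a nuclear body marking cancer cells; inconclusive = readout between -30 and a set limit; inactive = the rest.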 For the sample, actives were picked, then their nearest neighbours and some compounds at random.
# Experiment: High Content Assay for Compounds that inhibit the Assembly of the Perinucleolar Compartment;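 also: plate controls were DMSO wells for no effect and camptothecin positive control wells for full effect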
# Conditions: PC3M PTB-GFP, PNC prevalence imaging, 16 h; at 10 µM; stronger effect = lower value
# Outline: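 Read-out is percentage of cells bearing a perinucleolar compartment, from automated 20x imaging of fixed, Hoechst-stained PC3M PTB-GFP cells. Cells were seeded 4 h, then exposed 16 h to compound (23 nl of library stock) in duplicate plates.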
row,SMILES,"activity change (PNC), negative = inhibition"
1,Cn1cc(C(=O)NCc2ccccc2F)cn1,-25.6% (inactive)
2,CC(=O)Nc1cccc(/C(C)=N/NC(=O)c2ccccc2Cl)c1,5.62% (inactive)
3,CCOc1ccc(OCC)c(-c2c(=O)n(OCc3ccc(Cl)cc3)c3ccccc3[n+]2[O-])c1,60.4% (inactive)
4,COCC(C)n1c(C)cc(C(=O)CSc2cc(C)c3ccccc3n2)c1C (stereo not drawn),-11.6% (inactive)
5,Cc1cccc(C)c1NC(=O)C(c1ccccc1)N1CC(=O)Nc2ccccc21 (stereo not drawn),43.2% (inactive)
6,Cc1nc(CNS(=O)(=O)c2ccc(Oc3ccccc3)cc2)cs1,-83.2% (active)
7,O=C(CN1CCOCC1)N1CCCc2c1c(=O)oc1ccc(OCc3ccccc3)cc21,-90.3% (active)
8,O=C(Nc1ccccc1Cl)O/N=C(/c1ccccc1)c1ccccn1,-96.2% (active)
9,CCC1(CC)Cc2ccccc2-c2nc3ccccc3c(=O)n21,35.3% (inactive)
10,CC1CCc2sc(C(=O)N/N=C/C3CCCCC3)cc2C1 (stereo not drawn),-24% (inactive)
11,Nc1nc(SCC(=O)NCCN2CCOCC2)nc2sc3c(c12)CCC3,3.5% (inactive)
12,COCCCNC(=S)NC(=O)c1ccccc1,-29.6% (inactive)
13,C=CCOc1ccc(/C=N/NC(=O)C(C)Sc2ccccn2)cc1OCC (stereo not drawn),17.5% (inactive)
14,Cc1cc(C(=O)Nc2c(C)nn(Cc3ccccc3)c2C)on1,36% (inactive)
15,CCCN(CCC)C(=S)Nc1cc(C(=O)OC)ccc1C(=O)OC,27.9% (inactive)
16,Cc1ccc(SCC(=O)Nc2ccc3c(c2)OCCO3)cc1,36.7% (inactive)
17,CC(=O)c1ccc(OCCN2CCOCC2)cc1,20.1% (inactive)
18,CCOC(=O)C1=C(CC)Nc2ccccc2N=C1NC(=O)c1cccc(S(=O)(=O)N2CCCC2)c1,-114% (active)
19,CC1(C)Cc2cccc(OCC(=O)N3CCN(c4ccc([N+](=O)[O-])cc4)CC3)c2O1,7.92% (inactive)
20,COc1ccc(NC(=O)CN(Cc2ccccc2)S(C)(=O)=O)cc1OC,-0.222% (inactive)
21,O=C(COc1ccccc1F)NNC(=O)c1ccc(N2CCCCC2)c([N+](=O)[O-])c1,-26.5% (inactive)
22,COC(C(=O)Nc1ccc(C(C)=O)cc1)c1ccccc1 (stereo not drawn),-124% (active)
23,COc1ccc(OCCCON2C(=O)c3ccccc3C2=O)cc1,0.67% (inactive)
24,CCCCOc1ccc(C(=O)N/C(=C/C=C/c2ccccc2)C(=O)N2CCOCC2)cc1,-12.2% (inactive)

row,SMILES,"activity change (PNC), negative = inhibition"
1,Cc1cc(Oc2ccc(Cl)cc2)nc(SCC(=O)c2ccccc2)n1,16.7% (inactive)
2,CCCCC(=O)N/N=C(\C)CC(=O)Nc1cc(Cl)ccc1OC,41.6% (inactive)
3,CCCN=C1NC(=O)C(CC(=O)NCCc2ccc(OC)c(OC)c2)S1 (stereo not drawn),58.6% (inactive)
4,CCCCOC(=O)c1[nH]c(C)c(C(=O)OC)c1C,-88.2% (active)
5,C=CCn1c(N)cc(=O)nc1SCC(=O)Nc1cccc2ccccc12,69% (inactive)
6,COc1ccc(/C=N/NC(=O)c2ccccc2)cc1OS(=O)(=O)c1ccccc1,45.9% (inactive)
7,Cc1nn(Cc2ccccc2)c(C)c1C(=O)NCCN1C(=O)S/C(=C\c2ccc(F)cc2)C1=O,37% (inactive)
8,CCc1cccc(C)c1NC(=O)COC(=O)Cc1ccsc1,-6% (inactive)
9,CCOC(=O)Cc1csc(NC(=O)CSc2ccc(Br)cc2)n1,34.9% (inactive)
10,O=C(/C=C/c1c(Cl)cccc1Cl)NCc1ccccc1,-1.54% (inactive)
11,CC(OC(=O)CNS(=O)(=O)/C=C/c1ccccc1)C(=O)Nc1ccc(S(=O)(=O)N2CCCC2)cc1 (stereo not drawn),64.4% (inactive)
12,COc1cc(OC)cc(C(=O)NCCSCc2ccco2)c1,-94.6% (active)
13,O=C(NCCNc1ccc([N+](=O)[O-])cc1)c1cccc2c(Br)cccc12,-86.3% (active)
14,Cc1ccc(C(=O)COC(=O)CCCC(=O)NC2CCCCC2)cc1[N+](=O)[O-],17% (inactive)
15,COCC(=O)Nc1nnc(COc2ccccc2)s1,5.3% (inactive)
16,CCO/N=C(/C)c1c(O)cc(-c2ccccc2)n(-c2ccccc2)c1=O,36.7% (inactive)
17,CCC(=O)Nc1c(C)n[nH]c1C,0.725% (inactive)
18,CCCCN(CC)C(=S)Nc1ccc2nc3n(c(=O)c2c1)CCCCC3,41.2% (inactive)
19,COc1ccc(-n2nc3c(c2NC(=O)Cc2cccc(C)c2)CS(=O)C3)cc1 (stereo not drawn),1.65% (inactive)
20,O=C(N/N=C/c1coc2ccccc2c1=O)c1cc2ccccc2o1,11% (inactive)
21,COc1cc2c(cc1OC)CN(C(=O)c1ccc(S(=O)(=O)N3CCCCCC3)cc1)CC2,-8.24% (inactive)
22,COc1cc2c(cc1OC)C(=O)NCC(C)(C)O2,47.7% (inactive)
23,COc1ccc(NC(=O)c2ccc(OC)cc2)cc1,29.1% (inactive)
24,O=C(NC1=NCCS1)[C@H](Cc1ccccc1)N1C(=O)c2ccccc2C1=O,5.11% (inactive)

row,SMILES,"activity change (PNC), negative = inhibition"
1,CCCCOc1ccc(C(=O)NCC(=O)OCC(=O)N2CCN(S(=O)(=O)c3ccc(C)cc3C)CC2)cc1,24.8% (inactive)
2,CC(CC(=O)N1CCN(c2ccccc2)CC1)c1ccccc1 (stereo not drawn),-11.1% (inactive)
3,O=C(CN1C(=O)NC2(CCCCCC2)C1=O)NCc1cccs1,-4.41% (inactive)
4,Cc1cccc(NC(=O)/C=C/c2ccc3c(c2)OCO3)n1,46% (inactive)
5,NS(=O)(=O)c1cc(C(=O)NCCOc2ccccc2)c(Cl)cc1Cl,-9.28% (inactive)
6,Cc1nn(C)c(C(=O)NNC(=S)NC2CCCCC2)c1Cl,8.24% (inactive)
7,c1ccc(-n2nc3ccccc3n2)cc1,-3.58% (inactive)
8,COc1ccc(C(=O)ON=C2c3ccccc3-c3ccccc32)cc1OC,2.98% (inactive)
9,Cc1cc(C)nc(N2CCN(c3ncnc4c3oc3ccccc34)CC2)n1,-114% (active)
10,CCN(CC)c1ccc(C2C3CCCCC3(O)CCN2CC(=O)Nc2ccccc2)cc1 (stereo not drawn),-22.9% (inactive)
11,O=S(=O)(NCC1CCCO1)c1cnc(Cl)c(Cl)c1 (stereo not drawn),-19.6% (inactive)
12,CCCCc1cc(=O)oc2cc(C)cc(OCc3nn[nH]n3)c12,9.68% (inactive)
13,O=CN1CCN(C2CC(=O)N(c3ccc4c(c3)OCO4)C2=O)CC1 (stereo not drawn),-6.31% (inactive)
14,CCCOC(=O)c1[nH]c2c(c1C)C(=O)CC(c1cccs1)C2 (stereo not drawn),-85.9% (active)
15,CCCCNc1nc2c(c(=O)n(C)c(=O)n2C)n1Cc1cccc(OC)c1,-17.3% (inactive)
16,N#CC1=C(SCc2ccc(C#N)cc2)N=C(N)C(c2nc(-c3ccccc3)cs2)C12CCCCC2 (stereo not drawn),-112% (active)
17,COc1cc(C(=O)Nc2cc(C(F)(F)F)ccc2N2CCOCC2)ccc1O,44.6% (inactive)
18,CC(NC(=O)COC(=O)C1CCN(S(=O)(=O)c2ccccc2C(F)(F)F)CC1)c1ccccc1 (stereo not drawn),-108% (active)
19,CC1(C)C2CC=C(/C=N/NC(=O)c3ccc(Cl)cc3)C1C2 (stereo not drawn),14.2% (inactive)
20,Cc1ccc(S(=O)(=O)N2CC(=O)Nc3ccccc32)cc1C,5.54% (inactive)
21,Nc1nc(SCC(=O)NN(c2ccccc2)c2ccccc2)n[nH]1,8.76% (inactive)
22,Cc1onc(-c2ccccc2)c1C(=O)N1CCOCC1,-109% (active)
23,O=C(Nc1nncs1)c1cccc(S(=O)(=O)N2CCCCC2)c1,-22% (inactive)
24,CCc1ccc(C2C(C#N)=C(N)N(N(C)C)C3=C2C(=O)CCC3)s1 (stereo not drawn),36.4% (inactive)

row,SMILES,"activity change (PNC), negative = inhibition"
1,Cc1cc(C(=O)NNC(=S)NC(C)c2ccccc2)cs1 (stereo not drawn),1.77% (inactive)
2,CCOC(=O)C1CCN(C(=O)CSc2cc(=O)n(C)c3ccccc23)CC1,0.103% (inactive)
3,O=c1c2ccccc2c(-c2ccc(F)cc2)nn1-c1ccc(C(F)(F)F)cc1,-1% (inactive)
4,Cc1ccc(Cc2cnc(N)s2)o1,-17.8% (inactive)
5,Cc1csc(=NC(=O)c2ccccc2)n1CCO,-9.41% (inactive)
6,COc1cc(NS(=O)(=O)c2ccc(N=Cc3c(C)[nH]n(-c4ccccc4)c3=O)cc2)nc(OC)n1,-26.4% (inactive)
7,CCCCn1c(SCC(=O)N2CCC(C(=O)OCC)CC2)nc2cc(S(N)(=O)=O)ccc21,-100% (active)
8,O=C(Nc1ccccc1F)c1ccccc1-c1ccc(C(F)(F)F)cc1,16.7% (inactive)
9,Cc1ccc(OCC(=O)Nc2ccc(-c3nnc(-c4ccco4)o3)cc2)cc1,63.9% (inactive)
10,CC(=O)c1ccc(Oc2cc(C)nc(-n3nc(C)cc3C)n2)cc1,-86.2% (active)
11,CCOC(=O)c1ccc(NC(=O)CSc2ncccn2)cc1,-27.8% (inactive)
12,N#C/C(C(=O)N1CCOCC1)=C1/SC(Cc2ccc(F)cc2)C(=O)N1c1ccccc1 (stereo not drawn),2.9% (inactive)
13,O=C(Cc1ccc(S(=O)(=O)N2CCOCC2)s1)NCCC(c1ccccc1)c1ccccc1,44.4% (inactive)
14,N#Cc1cccc(NC(=O)COC(=O)c2ccccc2C(=O)c2ccc(Cl)c([N+](=O)[O-])c2)c1,-102% (active)
15,CCC(C(=O)OCC(=O)Nc1ccc(C(=O)Nc2ccc(OC)cc2)cc1)c1ccccc1 (stereo not drawn),12.6% (inactive)
16,COc1ccc(-n2c(C)cc(C(=O)CN3C(=O)NC4(CCc5ccccc54)C3=O)c2C)cc1 (stereo not drawn),-15% (inactive)
17,NS(=O)(=O)c1ccc(CCNC(=S)Nc2ccc(S(N)(=O)=O)cc2)cc1,74.6% (inactive)
18,CCOC(=O)C1=C(C)NC(=S)NC1c1cccs1 (stereo not drawn),-93.3% (active)
19,C=C(C)c1cccc(C(C)(C)NC(=O)NC2CCCC2)c1,24% (inactive)
20,COC(=O)C1=C(C)N(c2ccc(Br)cc2)C(=O)/C1=C\c1ccco1,-80.8% (active)
21,CCCn1c(C)cc(C(=O)COC(=O)c2c(C)nn(-c3ccccc3)c2C)c1C,-22.8% (inactive)
